About 83,000 compounds went through this panel and 20% of them were active in at least one assay; those are over-represented in the sample as a whole.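 The test compound was applied at a single concentration to cells in 96-well plates for 48 hours, and percent growth was recorded.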 Unmarked numbers belong to inactive results. Calls of active or inactive are those of the source. The calls were made as follows: active = growth percent below 10; inactive = the rest.

Among the test systems are T-47D breast; BT-549 breast; MDA-MB-435 melanoma; SW-620 colon; MCF7 breast; HCT-116 colon; HCC-2998 colon; KM12 colon.
What all share (test): NCI-60 one-dose screen, 48 h (100 = growth as untreated, 0 = no growth, -100 = all killed)
Details in all cases: 10 µM unless noted

Take `CCN(CC)c1ccc2cc(C(Nc3ccc(C)cc3)c3nnnn3C(C)(C)C)c(=O)oc2c1` (configuration not stated): the growth is 71.1% in the experiment on T-47D breast; 89.1% in the experiment with BT-549 breast; 97.5% in the experiment with MDA-MB-435 melanoma; 102% in the experiment on SW-620 colon; 81.4% in the experiment on MCF7 breast; 87.9% in the experiment on HCT-116 colon. The values for the growth in the experiment with HCC-2998 colon and with KM12 colon were 107% and 103%, respectively.

As to `C#CC(OC(=O)N(C)C)(c1ccccc1)c1ccc(F)cc1` (configuration not stated), the growth was 100% with T-47D breast; 111% with BT-549 breast; 120% in the experiment with MDA-MB-435 melanoma; 107% in the experiment with SW-620 colon; 113% in the experiment on MCF7 breast; 105% with HCT-116 colon. For the same compound, the growth in the experiment on KM12 colon was 107%.

Consider `NC(=O)c1cccc(-c2ccc(S(=O)(=O)Nc3ccc4c(c3)N(C(=O)C3CC3)CCC4)cc2)c1`, for which the growth is 26.1% in the experiment on T-47D breast; 96.7% with BT-549 breast; 1.89% (active) in the experiment on MDA-MB-435 melanoma; 32.3% with SW-620 colon; 22.9% with MCF7 breast; 98.2% in the experiment on HCT-116 colon. The results for the growth in the experiment on HCC-2998 colon and in the experiment with KM12 colon were 64.5% and 18.9%, respectively.

Take `CCCCN(CC)CC(CC)Nc1cc(OC)cc2cccnc12` (configuration not stated): the growth in the experiment on T-47D breast is 110%; in the experiment on BT-549 breast, 110%; in the experiment with MDA-MB-435 melanoma it was 102%; with SW-620 colon it was 108%; with MCF7 breast it was 98.5%; in the experiment on HCT-116 colon, 105%. Besides, the growth with KM12 colon was 107%.

Regarding `Nc1ccc(NC(=O)c2ccccc2)c2c1C(=O)c1ccccc1C2=O`, the growth in the experiment with T-47D breast is 107%; in the experiment with BT-549 breast, 101%; with MDA-MB-435 melanoma it was 98.2%; in the experiment on SW-620 colon, 98.3%; in the experiment on MCF7 breast it was 81.6%; with HCT-116 colon, 101%. The growth with KM12 colon was 96%.

Regarding `O=C(Nc1cccnc1)c1ccc2ccc3ccc(C(=O)Nc4cccnc4)nc3c2n1`, the growth in the experiment on T-47D breast was 37.2%; in the experiment with BT-549 breast, 34.7%; in the experiment with MDA-MB-435 melanoma, 24.9%; in the experiment on SW-620 colon, 11%; in the experiment with MCF7 breast it was 28.9%; with HCT-116 colon, 4.76% (active). Besides, the growth in the experiment with KM12 colon is 5.81% (active).

For the compound `C[C@H]1[C@H](C)CC[C@]2(C(=O)O)CC[C@]3(C)C(=CC[C@@H]4[C@@]5(C)C/C(=C/c6ccco6)C(=O)C(C)(C)[C@@H]5CC[C@]43C)[C@H]12`, the growth in the experiment on T-47D breast is -14.3% [100 µM] (active); in the experiment on BT-549 breast, -62.5% [100 µM] (active); with MDA-MB-435 melanoma it was -85.1% [100 µM] (active); in the experiment on SW-620 colon, -44.9% [100 µM] (active); in the experiment on HCT-116 colon it was -73% [100 µM] (active); with HCC-2998 colon it was -81.4% [100 µM] (active). Moreover, the growth with KM12 colon was -73.5% [100 µM] (active).

For `COc1ccc2nc3c(cc2c1)C(=O)CC(C(F)(F)F)C3` (configuration not stated), the growth with T-47D breast was 41.1%; in the experiment on BT-549 breast it was 61%; in the experiment on MDA-MB-435 melanoma, -47.7% (active); in the experiment on SW-620 colon, 41.5%; in the experiment with HCT-116 colon, 11.9%; in the experiment on HCC-2998 colon it was 84%. Moreover, the growth in the experiment on KM12 colon is 11.6%.

`CC(C)C1=NOC(=O)C1=Cc1cn(-c2cccnc2)nc1-c1ccccc1`: the growth was 92.6% in the experiment on T-47D breast; 125% with BT-549 breast; 95.1% in the experiment with MDA-MB-435 melanoma; 88.8% in the experiment with SW-620 colon; 81.2% in the experiment with HCT-116 colon; 111% with HCC-2998 colon. In the experiment on KM12 colon, the growth is 102%.

For `CC(C)C1=NOC(=O)C1=Cc1cn(-c2ccco2)nc1-c1ccccc1`, the growth was 49% in the experiment with T-47D breast; 116% with BT-549 breast; 91.9% in the experiment on MDA-MB-435 melanoma; 84% in the experiment on SW-620 colon; 58.2% in the experiment on HCT-116 colon; 101% in the experiment on HCC-2998 colon. Moreover, the growth with KM12 colon is 85.2%.

Consider `C=C(C)[C@@H]1CC[C@]2(C(=O)O)CC[C@]3(C)[C@H](CC[C@@H]4[C@@]5(C)C/C(=C/c6ccco6)C(=O)C(C)(C)[C@@H]5CC[C@]43C)[C@@H]12`, for which the growth is -8.1% [100 µM] (active) in the experiment on T-47D breast; -67.8% [100 µM] (active) in the experiment on BT-549 breast; -75.9% [100 µM] (active) in the experiment on MDA-MB-435 melanoma; -34.7% [100 µM] (active) in the experiment with SW-620 colon; -74.7% [100 µM] (active) in the experiment with HCT-116 colon; -78.1% [100 µM] (active) in the experiment on HCC-2998 colon. The growth with KM12 colon is -96.3% [100 µM] (active).

With `C[C@@H]1C[C@H]2C(=O)O[C@@H](C)[C@H](NC(=O)[C@H](Cc3cc(F)cc(F)c3)NC(=O)Nc3ccc(Cl)cc3F)C(=O)N3C[C@H](O)C[C@H]3C(=O)N3CCN(C)C[C@H]3C(=O)N[C@@H](C)C(=O)N2C1`, the growth with T-47D breast was 19.2%; in the experiment on BT-549 breast it was 14.9%; in the experiment on MDA-MB-435 melanoma, 22.3%; with SW-620 colon it was 42%; with MCF7 breast, 23%; in the experiment with HCT-116 colon, 8.85% (active). Moreover, the growth in the experiment on KM12 colon is 41.2%.

For the compound `Cc1ccc(S(=O)(=O)NCCCNc2nccc(-c3c(-c4cccc(F)c4)nc4occn34)n2)cc1`, the growth in the experiment with T-47D breast was 39.5%; with BT-549 breast, 92.1%; in the experiment with MDA-MB-435 melanoma, 43.4%; with SW-620 colon, 76.8%; with HCT-116 colon, 53.6%; in the experiment with HCC-2998 colon, 117%. For the same compound, the growth in the experiment with KM12 colon is 77.6%.

As for `CN(C)CCCNc1nc(-c2cccc(C(Cl)(Cl)Cl)c2)nc(C(Cl)(Cl)Cl)n1`, the growth in the experiment on T-47D breast is 109%; with BT-549 breast, 77.8%; in the experiment on MDA-MB-435 melanoma, 105%; in the experiment with SW-620 colon it was 98.8%; with HCT-116 colon, 92.9%; in the experiment on HCC-2998 colon, 107%. Further, in the experiment with KM12 colon, the growth was 111%.

Turning to `C=C(CN=[N+]=[N-])[C@@H]1CC[C@]2(C)[C@H](CC[C@@H]3[C@H]4[C@H]5OC(=O)[C@@]4(CCC5(C)C)CC[C@]32C)[C@@]1(C)CCC#N`, the growth with T-47D breast was 55.6% [100 µM]; in the experiment with BT-549 breast, 78.7% [100 µM]; in the experiment with MDA-MB-435 melanoma, 76.3% [100 µM]; in the experiment with SW-620 colon it was 87.3% [100 µM]; in the experiment on HCT-116 colon, 47.3% [100 µM]; in the experiment on HCC-2998 colon, 89.3% [100 µM]. Also, the growth in the experiment with KM12 colon was 81.7% [100 µM].

Consider `Cc1ccc(-c2cc(-c3ccc(C)cc3)nc(NCCNc3ccnc4cc(Cl)ccc34)n2)cc1`, for which the growth was -69.2% (active) in the experiment on T-47D breast; 57.7% in the experiment with BT-549 breast; -76.4% (active) in the experiment on MDA-MB-435 melanoma; -64.9% (active) with SW-620 colon; -84.5% (active) in the experiment on HCT-116 colon; -80.2% (active) with HCC-2998 colon. For the same compound, the growth in the experiment with KM12 colon is -73% (active).

On to `CCN(CC)CCCC(C)Nc1c2ccc(C)cc2nc2ccc(OC)cc12` (configuration not stated), for which the growth was 70.7% in the experiment on T-47D breast; 73% in the experiment on BT-549 breast; 10.2% with MDA-MB-435 melanoma; -41.4% (active) in the experiment with SW-620 colon; 16.6% in the experiment with HCT-116 colon; 34.9% with HCC-2998 colon. Further, the growth in the experiment on KM12 colon is 16.4%.

As for `Cc1ccc(S(=O)(=O)Nc2ccccc2)cc1N`, the growth in the experiment on T-47D breast was 101%; in the experiment on BT-549 breast, 49.5%; in the experiment on MDA-MB-435 melanoma, 92.6%; in the experiment with SW-620 colon, 99.7%; in the experiment with MCF7 breast, 91.8%; in the experiment on KM12 colon, 107%.

Source of the values: PubChem BioAssay (NCI).
